According to PubChem BioAssay AID720551 (National Center for Advancing Translational Sciences (NCATS), 2013):
The whole screen tested about 340,000 compounds, of which about 1,300 (0.38%) were called active. This excerpt belongs to a sample that is enriched for actives. Unmarked numbers belong to inactive results.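 How the source made its calls: active means maximum activity change below -70%; inconclusive means maximum activity change between -70% and -50%; inactive means maximum activity change above -50%.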

The compounds below were run against Voltage-gated inwardly rectifying potassium channel KCNH2 (Homo sapiens) (UniProt Q12809) (assay: qHTS for Inhibitors of KCHN2 3.1: Wildtype qHTS). Details: U2OS, BacMam KCNH2, thallium flux FluxOr; at 1.84 µM; stronger effect = lower value.
Sequence of Voltage-gated inwardly rectifying potassium channel KCNH2 (Homo sapiens) (Q12809 whole entry, looked up, canonical isoform): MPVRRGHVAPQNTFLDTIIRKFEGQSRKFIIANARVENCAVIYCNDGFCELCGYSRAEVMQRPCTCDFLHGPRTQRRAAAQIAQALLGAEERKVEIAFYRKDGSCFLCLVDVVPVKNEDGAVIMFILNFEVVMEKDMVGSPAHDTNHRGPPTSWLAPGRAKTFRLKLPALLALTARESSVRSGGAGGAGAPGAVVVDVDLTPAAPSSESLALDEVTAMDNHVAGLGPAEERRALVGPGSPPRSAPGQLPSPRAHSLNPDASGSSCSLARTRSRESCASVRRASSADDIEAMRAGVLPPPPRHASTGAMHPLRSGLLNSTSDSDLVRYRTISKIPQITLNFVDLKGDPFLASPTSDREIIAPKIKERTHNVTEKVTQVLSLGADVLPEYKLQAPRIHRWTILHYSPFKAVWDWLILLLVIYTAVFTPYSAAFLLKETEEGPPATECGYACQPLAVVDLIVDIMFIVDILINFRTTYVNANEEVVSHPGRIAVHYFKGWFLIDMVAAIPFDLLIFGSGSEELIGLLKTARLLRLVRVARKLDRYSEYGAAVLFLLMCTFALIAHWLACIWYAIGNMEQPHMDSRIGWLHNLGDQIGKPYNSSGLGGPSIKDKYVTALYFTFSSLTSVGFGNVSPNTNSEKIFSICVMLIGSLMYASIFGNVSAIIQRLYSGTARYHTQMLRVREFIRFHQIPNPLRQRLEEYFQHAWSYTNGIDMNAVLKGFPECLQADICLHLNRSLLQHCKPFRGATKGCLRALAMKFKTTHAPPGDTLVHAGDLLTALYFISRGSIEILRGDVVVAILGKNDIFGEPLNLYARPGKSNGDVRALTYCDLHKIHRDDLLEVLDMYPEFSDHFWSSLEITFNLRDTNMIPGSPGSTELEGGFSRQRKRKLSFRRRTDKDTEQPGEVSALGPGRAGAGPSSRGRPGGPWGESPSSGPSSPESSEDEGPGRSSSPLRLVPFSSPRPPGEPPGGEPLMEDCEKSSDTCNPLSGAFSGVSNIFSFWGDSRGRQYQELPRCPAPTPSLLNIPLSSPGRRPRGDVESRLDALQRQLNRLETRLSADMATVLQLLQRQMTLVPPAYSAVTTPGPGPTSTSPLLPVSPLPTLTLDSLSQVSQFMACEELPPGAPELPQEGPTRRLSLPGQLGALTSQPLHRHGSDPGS
Description: Many antipsychotic drugs that inhibit the neurotransmitter dopamine also bind to hERG1 channel which might help explain their antipsychotic activity but also produces cardiac side effects. The discovery of the novel KCNH2 3.1 isoform offers a potential new target for the development of antipsychotic drugs without cardiac side effects. This proposal will use a high throughput thallium flux assay developed for KCNH2 to screen compounds that modulate the activity of KCNH2 3.1. The wild type KCNH2 channel will also be screened in parallel to help define the selective modulators of this KCNH2 3.1 potassium channel. The resulting compounds will be validated in electrophysiology experiments. The availability of animal models will allow future testing in vivo for effects on memory and other aspects of animal physiology linked with psychosis. NIH Chemical Genomics Center [NCGC] NIH Molecular Libraries Probe Centers Network [MLPCN] MLPCN Grant: MH096539 Assay Submitter (PI): James Barrow, Johns Hopkins University, Lieber Institute for Brain Development
U2OS cells were resuspended in cell media containing 10% fetal calf serum (FCS) at a concentration of 2 million cells / mL. The solution was treated with the Wild-type virus at 2.03 x 10^8 / mL and allowed to incubate at room temperature in the dark. After 4 hours of incubation, DMEM + 10% fetal bovine serum (FBS) was added to the cell solution. Three microliter was then dispensed into a 1536 tissue culture treated black assay plates which were incubated overnight at 37 C. Two microliter of loading buffer (HBSS + HEPES + Red40 dye quencher + FluxOr dye) was added and the assay plates were incubated for 45 min at room temperature in the dark. […] A stimulation buffer was added to the plate and the second kinetic read (2 min) was obtained. The rate constant was calculated from the kinetic reads and normalized to the positive and negative DMSO controls.
On the % scale 0 is the no-effect control and ±100 the full control effect.

SMILES | activity change
CCCCN1C(=O)C(CC(=O)NCc2cccs2)CC(C(=O)N2CCOCC2)=C1C (stereo unspecified) | -2.88%
COc1ccc(-c2ccc(CN3C(C(C)C)C(=O)N(Cc4cn(CC5CCCCC5)nn4)CCS3(=O)=O)cc2)cn1 (stereo unspecified) | 6.66%
CSc1ncnc2c1ncn2CCCNCC(C)c1ccccc1 (stereo unspecified) | -15.1%
CN(C)CCN(C(=O)CN1C(=O)c2ccccc2C1=O)c1nc2cc3c(cc2s1)OCCO3 | 8.23%
O=C(NCc1nnnn1-c1ccc(Cl)cc1)c1ccc2c(c1)OCO2 | -76.9% (active)
Cc1c(NC(=O)COC(=O)/C=C/c2cccc(F)c2)c(=O)n(-c2ccccc2)n1C | 0.394%
Cc1ccc(S(=O)(=O)NN=C2CC(C)(C)CC(=O)C2(C)C)cc1 | -3.73%
CC(=O)c1ccc(OCC(=O)N(C)C2CCS(=O)(=O)C2)cc1 (stereo unspecified) | -11.1%
Cc1cc(NC(=O)[C@H](C)NC(=O)c2ccco2)ccc1Br | -4.82%
CCOC(=O)CNC(=O)CN1C(=O)CCSc2ccccc21 | 10.6%
COc1ccc(C(=O)NCCn2nc(C)cc2C)cc1OC1CCN(C(C)=O)CC1 | 3.09%
O=C(O)c1ccccc1Cc1ccc(F)c2ccccc12 | 3.97%
Cc1nn(C)c(Cl)c1CN1CCC(n2nccc2NC(=O)C2CCCC2)CC1 | 26.5%
COc1ccc(NC(=O)CCCOc2ccc(C(C)=O)cc2)cc1S(=O)(=O)N1CCCCC1 | -1.81%
Cc1ccc2sc(N(CCN(C)C)C(=O)/C=C/c3cccs3)nc2c1C | -101% (active)
Cc1ccc(C(=O)N/C(=C/c2ccc(-c3cccc([N+](=O)[O-])c3)o2)C(=O)NCCCN(C)C)cc1 | -0.553%
Cc1nnc(SC(C)C(=O)c2c[nH]c3ccccc23)n1C1CC1 (stereo unspecified) | -2.83%
O=C(/C=C/c1ccc(Cl)cc1)N1CCN(c2ccccc2[N+](=O)[O-])CC1 | -71.4% (active)
COC(=O)C[C@H]1C[C@@H]2c3cc(NC(=O)Nc4ccccc4)ccc3O[C@@H]2[C@@H](CO)O1 | -0.954%
CCCCN1C(N)=NC[C@@H]1Cc1ccccc1 | -3.39%
CCOC(=O)c1ccccc1CN1C(=O)c2ccccc2S1(=O)=O | -3.26%
COCC(=O)Nc1c(C(=O)N2CCCC2)oc2ccccc12 | -3.28%
O=C(Oc1ccc(-c2nc(-c3ccccn3)no2)cc1)c1ccccc1 | -11.6%

SMILES | activity change
Cc1cccc(C)c1OCC(O)CN1CCCCC1 (stereo unspecified) | -71.1% (active)
COc1ccc(SC[C@H](Cc2ccccc2)N2CCN(CCc3ccccc3)CCC2=O)cc1 | -108% (active)
COc1ccc(OC)c(CN2CCN(C(=O)CNC(=O)c3cc(C)cc(C)c3)CC2)c1 | -138% (active)
CC1CCC2(CC1)NC(=O)N(CC(=O)NCc1ccco1)C2=O (stereo unspecified) | 5.92%
O=C(CCCN1C(=O)C(c2ccccc2)Oc2cccnc21)Nc1ccccc1Br (stereo unspecified) | -7.82%
Cc1ccc(S(=O)(=O)N2C[C@H]3C(=O)C[C@@H](c4cccc5ccccc45)N(S(=O)(=O)c4ccc(C)cc4)[C@H]3C[C@H]2c2ccc(Cl)cc2)cc1 | 5.59%
COc1ccc(CCNC(=O)CCc2cn(C)c3ccccc23)c(OC)c1 | 6.58%
CN(C)C1=NC[C@H](Cc2ccccc2)N1CCc1ccc(F)cc1 | -88.4% (active)
O=C(Nc1cccn(Cc2c(Cl)cccc2Cl)c1=O)c1ccc(Cl)cc1 | -350% (active)
COC(=O)C(Cc1c[nH]c2ccccc12)NC(=O)CCNC(=O)c1ccco1 (stereo unspecified) | 0.0904%
CCCOc1cccc(C(=O)Nc2nnn(CCC)n2)c1 | -113% (active)
Cc1ccc(OCCC(=O)Nc2ccc(S(=O)(=O)Nc3nccs3)cc2)cc1 | 4.09%
CCc1cccc(CC)c1N1C(=O)CC(Sc2ccccc2N)C1=O (stereo unspecified) | -0.824%
COc1ccc(C(=O)NC2CC2)cc1OC1CCN(C/C=C/c2ccccc2)CC1 | -83.5% (active)
CCOC(=O)N1CCN(CCC(=O)Nc2ccccc2)CC1 | 9.24%
Cc1ccc(NC(=O)CSc2nnc(-c3cnccn3)n2Cc2ccco2)cc1C | 8.19%
C=CCn1nc(C(=O)OCC)cc1-c1sc(NC(=O)c2ccccc2)nc1C | 41.9%
CCCNC(=O)c1ccc(N2CCC3(CC2)CC(c2ccc(Cl)cc2)=NO3)c([N+](=O)[O-])c1 | -85.9% (active)
Cc1nn(-c2ccccc2)c2c1C(=O)NC(=O)C(C)(C)C2 | -0.0713%
CC1CN(C(=O)CCC(=O)NCCCN2CCC(Cc3ccccc3)CC2)c2cc(Cl)ccc2O1 (stereo unspecified) | -88.2% (active)
CNC(=O)NC(=O)C(C)N1CCN(C/C=C/c2ccccc2)CC1 (stereo unspecified) | 16.2%
CCN(CC)C(=O)C1=C(C)N(Cc2ccc(F)cc2)C(=O)C(CC(=O)NCc2cccc3ccccc23)C1 (stereo unspecified) | 6.51%
COc1cc(-c2nnc(NC(=O)CS(=O)(=O)c3ccc(Cl)cc3)o2)cc(OC)c1OC | -3.22%

SMILES | activity change
CC1(C)NC(=O)N(CC(=O)Nc2ccc(-c3ccccc3)cc2)C1=O | -12.6%
COc1ccc(NC(=O)CN(C)C(=O)c2cc(C)oc2C)cc1 | -15.3%
CCCc1c(C)nc2scc(-c3ccc(Cl)cc3)n2c1=O | -21.6%
CCOc1ccc(NC(=O)CN2CCN(CC(=O)Nc3ccc(OC)cc3)CC2)cc1 | -141% (active)
COCCCNc1nc2c(-c3cccc(C(F)(F)F)c3)nnn2c2ccccc12 | -4.14%
O=S(=O)(NCCCN1CCOCC1)c1ccc(F)c(Cl)c1 | 4.11%
CSc1sc(C(=O)NNC(=O)c2ccc(Cl)cc2)c2c1C=CCC2 | -2.11%
CCOc1ccccc1NC(=S)N1CCN(c2cccc(C)c2C)CC1 | -2.86%
COc1ccc(NC(=O)N(C)C[C@@H]2OCc3cn(nn3)CCCC(=O)N([C@H](C)CO)C[C@H]2C)c(OC)c1 | 3.91%
CSc1ncc(C(=O)NCCCc2ccccc2)c(C)n1 | 11.2%
CCC(C)NC(=O)c1ccc(N2CCC3(CC2)OCCO3)c([N+](=O)[O-])c1 (stereo unspecified) | -3.92%
CN(CC(=O)Nc1ccc(F)cc1)C(=O)c1ccc(-c2ccc(Cl)cc2)o1 | -18.6%
O=C(NCCN1CCOCC1)c1ccc2c(c1)N(Cc1cccc(Cl)c1)C(=O)c1ccccc1S2(=O)=O | 2.54%
C[C@H](CO)N1C[C@H](C)[C@@H](CN(C)C(=O)c2cnccn2)Oc2ncc(Br)cc2C1=O | -7.83%
COc1ccc(NC(=O)CSc2nnnn2-c2cccc(OC)c2)cc1 | 52.5%
CCCOc1cccc(C(=O)NCCCNC(=O)c2cccnc2)c1 | -0.846%
COc1cccc(NC(=O)N2CCC(NC(=O)C(Cc3cccc(C)c3)NC(C)=O)CC2)c1 (stereo unspecified) | -205% (active)
CC(C)N=C1CCCC1C(=S)SSC(=S)C1CCCC1=NC(C)C (stereo unspecified) | -26.8%
O=C(NCc1nnnn1-c1ccc(Cl)cc1)c1ccc([N+](=O)[O-])o1 | 7.93%
CN(C)C(CNC(=O)c1cccc(S(=O)(=O)N2CCc3ccccc3C2)c1)c1ccccc1 (stereo unspecified) | 19.3%
O=C(CN1CCCCC1)Nc1ccccc1C(=O)NC1CC1 | 4.09%
O=C(CN1C(=O)NC2(CCc3ccccc32)C1=O)NC1CCCCC1 (stereo unspecified) | 12.5%
C/C=C(\C)C(=O)NCCN1C2=NC[C@H](Cc3ccc(O)cc3)N2C[C@@H]1Cc1ccc(OC)cc1 | -2.93%

SMILES | activity change
CCN1CCCC1Cn1cnc2c([nH]c3cc(OC)ccc32)c1=O (stereo unspecified) | 0.665%
COc1ccc(CC(=O)Nc2c(C(N)=O)oc3ccccc23)cc1 | 26.6%
O=C(CSc1nnc(-c2cnccn2)n1Cc1ccco1)c1ccc(Cl)c(Cl)c1 | -187% (active)
O=Cc1cn(CCOc2ccc(F)cc2)c2ccccc12 | -0.818%
O=C(CCN1CCN(C/C=C/c2ccccc2)CC1)Nc1cccc(F)c1 | -92.1% (active)
COc1cccc(CC2(CO)CCCN(Cc3ccc(OC(F)F)cc3)C2)c1 (stereo unspecified) | -73.9% (active)
O=C(c1ccc(Cl)cc1)c1ccc(OCC(O)CN2CCCCC2)cc1 (stereo unspecified) | 42.5%
C#CCN(C[C@@H]1[C@@H](OC(=O)NC2CC2)[C@@H](OC(=O)NC2CC2)Cn2c(=O)ccc(=O)n21)S(=O)(=O)c1ccc(C)cc1 | 2.34%
COc1ccc(-c2ccc3[nH]c4c(c3c2)CCN2C[C@H]3[C@H](C)ON(C)[C@H]3C[C@@H]42)cc1 | -1.03%
c1ccc2c(c1)nnn2-c1ccncc1 | -10.2%
O=C(COc1ccc(Cl)cc1Cl)N/N=C/c1ccccn1 | -7.76%
C[C@H](CO)N1C[C@H](C)[C@@H](CN(C)S(=O)(=O)c2ccc(Oc3ccccc3)cc2)OCc2cn(nn2)CCCC1=O | 10.5%
CCN1CCN(CC(=O)Nc2sc3c(c2C#N)CCC3)CC1 | 5.2%
COc1cccc(CC2(CO)CCCN(CC3=Cc4cc(OC)ccc4OC3)C2)c1 (stereo unspecified) | 8.29%
COc1ccc(-c2ccc(CN3C(CC(C)C)C(=O)N(Cc4cn(CC5CCCCC5)nn4)CCS3(=O)=O)cc2)cn1 (stereo unspecified) | 16.3%
O=c1[nH]nc(Cc2ccccn2)c2ccccc12 | -160% (active)
O=C(c1ccc(Cl)c([N+](=O)[O-])c1)N1CCN(c2ccccc2)CC1 | 9.59%
COc1ccc(C[C@H]2CN3C(=NC[C@H]3C)N2CCNC(=O)CCC2CCCCC2)cc1 | -97.2% (active)
C[C@@H]1CN([C@H](C)CO)C(=O)CCCn2cc(nn2)CO[C@H]1CN(C)S(=O)(=O)c1ccc(Oc2ccccc2)nc1 | 10.5%
C[C@@H]1CN([C@H](C)CO)C(=O)CCCn2cc(nn2)CO[C@H]1CN(C)S(C)(=O)=O | -23.5%
CCN(CC)CCN(C(=O)c1ccc2c(c1)CCCC2)c1nc2c(OC)cccc2s1 | -10.1%
COc1ccccc1NC(=O)CCN1CCN(c2ccc(Cl)cc2)CC1 | 0.203%
